Source: PubChem
An excerpt weighted towards active compounds, which were near 2.3% of everything screened.
Coupling enz: inhibits coupling enzyme system, counter-screen for aldolase hits. coupling enzyme system counterscreen, AmpLite Red fluorescence. activity change, negative = inhibition, % at 58.2 µM, hits read low. 0.67% of 290,000 active; in the data active means activity change below about -30%
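Fluorescence at 525 nm excitation and 598 nm emission measured inhibition of the coupled detection system without aldolase. Compounds (at 57.5 uM final) were preincubated 10 min at room temperature with coupling enzyme reagent before a 20 min substrate/AmpLite Red step.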
Tau ThT inhib: inhibitors of human tau fibril formation, thioflavin T binding; P10636; recombinant tau K18 P301L, heparin-induced fibrillization, ThT fluorescence; Potency, µM (series often up to 57.4 µM), for the others: at the highest dose activity, negative = inhibition, usual class: inhibitors; 2.1% of 270,000 active; AID 1460; further: potency means the concentration at half of the fitted maximal effect; nearly all actives have a fitted effect of over 55% in size
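Heparin-induced (20 uM) aggregation of recombinant human K18 P301L tau, 15 uM unlabeled with 0.24 uM labeled, pH 7 acetate buffer, 6 hr at 37 C with compound. Fibrils quantified by 30 uM ThT fluorescence after 1 hr ambient incubation.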
Tau fluor cs: counter-screen for tau fibril formation inhibitors; tau K18 P301L Alexa594 fluorescence, heparin fibrillization; Potency, µM (doses to about 57.7 µM), for the others: top-dose activity change, negative = decrease; 0.93% of 280,000 active; further: potency means the concentration at half of the fitted maximal effect; nearly all actives have a fitted effect of over 55% in size
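Human tau K18 P301L (15 uM unlabeled, 0.24 uM Alexa 594-labeled) in 100 mM sodium acetate pH 7 with 20 uM heparin, 6 hr at 37 C. ThT 30 uM added, 1 hr ambient; Alexa 594 FP and total fluorescence read at 555/632 nm.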
USP1-UAF1 inh: inhibitors of human USP1/UAF1 deubiquitinase | 0.23% of 390,000 active | Potency, µM (top dose mostly 57.1 µM), for the others: at the top dose activity change, negative = inhibition, hits mostly inhibitors | AID 743255 | recombinant USP1/UAF1, Ub-Rhodamine cleavage fluorescence | O94782; further: potency means the concentration at half of the fitted maximal effect; nearly all actives have a fitted effect of over 60% in size
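In this screen, compounds sit with the deubiquitinase complex (1nM) for 15 min at room temperature before Ub-Rho is added at 150nM final. Fluorescence rise is then followed for 6 reads every 60 seconds.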
Tau fibril FP: blocks human tau fibril formation measured by polarization | P10636 | K18 P301L tau heparin fibrillization, Alexa594 FP, 6 h | Potency, µM (top dose mostly 57.7 µM), for the others: at the top dose activity, negative = inhibition, hits mostly inhibitors | 0.39% of 280,000 active | AID 1468; further: potency means the concentration at half of the fitted maximal effect; nearly all actives have a fitted effect of over 55% in size
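Heparin (20 uM) drove fibril formation of recombinant tau K18 P301L, 15 uM unlabeled with 0.24 uM Alexa 594 label, for 6 hr at 37 C in 100 mM sodium acetate pH 7. Fluorescence polarization (555/632 nm) read 1 hr after 30 uM ThT.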
* marks the source's active call; other numbers are inactive results; [ ] = dose if it differs, or a comment. Unless noted, the call rests on the fitted dose curve; in most records, active means well fitted curve in the direction sought with a large enough effect; inconclusive means small, poorly fitted or top-dose-only effect, or another doubt; inactive means no such curve, though single readings can be large; an effect the other way counts as inactive or inconclusive. On the % scale 0 is the no-effect control and ±100 the full control effect.

`CN(C)CCCN1C(=O)c2cccc3c(Br)ccc(c23)C1=O` gave Coupling enz 1.7, Tau ThT inhib inconclusive, Tau fluor cs -16.7%, USP1-UAF1 inh -27.6% and Tau fibril FP -3.1%.
For O=C(/C=C/c1cn(CC(O)CN2CCOCC2)c2ccccc12)c1cccs1 (stereo not drawn) the results were Coupling enz -9.6, Tau ThT inhib 14.1µM*, Tau fluor cs inconclusive and Tau fibril FP 5.7%.
`O=C(Nn1c(O)c(C=C2N=c3ccccc3=N2)sc1=S)c1ccccc1Cl` gave Coupling enz -3.2, Tau ThT inhib 11.2µM*, Tau fluor cs 17.8µM*[quencher], USP1-UAF1 inh -4.9% and Tau fibril FP inconclusive.
O=C1CCCC(=O)N1c1ccc(N2CCN(c3ccc([N+](=O)[O-])cc3)CC2)c([N+](=O)[O-])c1 was read as Coupling enz 0.3, Tau ThT inhib 3.98µM*, Tau fluor cs -20.2% and Tau fibril FP -0.2%.
For Cc1nonc1OCCN1CCN(c2ccccc2[N+](=O)[O-])CC1 the results were Coupling enz -3.3, Tau ThT inhib -10.6%, Tau fluor cs -9.9%, USP1-UAF1 inh -3.1% and Tau fibril FP -1.5%.
Screening CCCOc1ccc(Br)cc1-c1cc(-c2ccc(Cl)cc2)[nH]c1-c1ccncc1 returned Coupling enz -3.1, Tau ThT inhib -12.7%, Tau fluor cs 7.94µM*[quencher] and Tau fibril FP inconclusive.
For Cc1[nH][nH]c(=O)c1C(c1c(C)[nH][nH]c1=O)c1cn(Cc2ccccc2Cl)c2ccccc12 the results were Coupling enz -43.0*, Tau ThT inhib 11.2µM*, Tau fluor cs -18.5%, USP1-UAF1 inh 28.2µM* and Tau fibril FP inconclusive.
`N=C1S/C(=C\c2ccc(-c3ccccc3C(=O)O)o2)C(=O)N1c1ccc2c(c1)OCO2` gave Coupling enz 9.2, Tau ThT inhib 3.55µM*, Tau fluor cs -26.0%, USP1-UAF1 inh inconclusive and Tau fibril FP -10.4%.
For CCc1ccc2[nH]c(=O)c(C(c3nnnn3CCOC)N3CCN(c4ccccc4F)CC3)cc2c1 (stereo not drawn) the results were Coupling enz -24.6, Tau ThT inhib 17.8µM*, Tau fluor cs -24.0%, USP1-UAF1 inh -29.7% and Tau fibril FP inconclusive.
For COc1ccc(C2C(C(=O)c3cccs3)=C(O)C(=O)N2c2nncs2)cc1 (stereo not drawn) the results were Coupling enz 8.6, Tau ThT inhib -8.8%, Tau fluor cs -4.1%, USP1-UAF1 inh 2µM* and Tau fibril FP -1.4%.
Screening CC(=O)OCCCNc1cc(Sc2ccc(C)cc2)c2nonc2c1[N+](=O)[O-] returned Coupling enz -3.4, Tau ThT inhib inconclusive, Tau fluor cs inconclusive, USP1-UAF1 inh -21.1% and Tau fibril FP -7.6%.
For Cc1ccc(Nc2c(-c3cccnc3)nc3ccc(Cl)cn23)cc1 the results were Tau ThT inhib -9.6%, Tau fluor cs -19.5%, USP1-UAF1 inh -3.3% and Tau fibril FP 1.0%.
For COCCNC(=O)c1ccc(-n2c(-c3ccccc3)cc3c2CCC(C)C3)cc1 (stereo not drawn) the results were Tau ThT inhib -7.8%, Tau fluor cs inconclusive, USP1-UAF1 inh -15.5% and Tau fibril FP 8.3%.
`COc1ccc(C(CCN2CCOCC2)c2c(O)cc(OC)cc2OC)cc1` (stereo not drawn) gave Coupling enz -0.8, Tau ThT inhib 6.3%, Tau fluor cs 6.3%, USP1-UAF1 inh -23.1% and Tau fibril FP -0.9%.
Screening O=C(Cn1c(=O)n(Cc2ccc(C(=O)NCc3ccc4c(c3)OCO4)cc2)c(=O)c2ccccc21)Nc1cccc(Cl)c1 returned Tau ThT inhib 5.2%, Tau fluor cs -12.4%, USP1-UAF1 inh -10.8% and Tau fibril FP inconclusive.
O=[N+]([O-])c1cccc(S(=O)(=O)N2CCN(S(=O)(=O)N3CCCCCC3)CC2)c1 was read as Coupling enz -0.9 and USP1-UAF1 inh -20.9%.
O=C(/C=C/c1ccccc1)NC(=S)NNC(=O)c1ccco1 was read as Coupling enz 2.0, Tau ThT inhib inconclusive, Tau fluor cs -13.3%, USP1-UAF1 inh -18.3% and Tau fibril FP 0.6%.
For COc1cc(OC)c(NC(=O)N2CCOCC2)cc1Cl the results were Coupling enz 0.1 and USP1-UAF1 inh -18.1%.
For CCOc1ccc(NCC(=O)N/N=C/C=C/c2ccccc2)cc1 the results were Coupling enz -1.5, Tau ThT inhib 11.2µM*, Tau fluor cs inconclusive, USP1-UAF1 inh -24.7% and Tau fibril FP 4.7%.
